According to PubChem BioAssay AID1159580 (chemical genetic matrix, 2015):
About 2,000 (36%) of roughly 5,500 compounds were called active. Roughly 18% stayed inconclusive and do not appear here. Rule as the data show it: active = normalized growth mostly below about 0.91 (no sharp cut-off); inconclusive = no clear call, values can overlap the other calls; inactive = mostly above about 0.92. The list shows a part of the results.

Test: chemical genetic growth profiling, strain panel (AID 1159580);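 also: tested at 20 µM; growth read once vehicle control cultures reached saturation at 30 °C; 1 = growth at the plate median or of vehicle wells; lower values mean less growth of the strain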
Settings: S. cerevisiae deletion strains, growth OD

Measured: normalized growth

C1CNCCN1
inactive: locus YAL013W, strain DEP1, stronger effect = lower value 1.01 | locus YAL021C, strain ccr4, stronger effect = lower value 0.999 | locus YAL026C, strain drs2, stronger effect = lower value 1.02 | locus YAL030W, strain snc1, stronger effect = lower value 1.01 | locus YBL061C, strain skt5, stronger effect = lower value 1.02 | locus YBR009C, strain hhf1, stronger effect = lower value 1.01 | locus YBR021W, strain FUR4, stronger effect = lower value 0.979 | locus YBR023C, strain chs3, stronger effect = lower value 1.02 | locus YBR171W, strain sec66, stronger effect = lower value 1.02 | locus YBR229C, strain ROT2, stronger effect = lower value 0.997 | locus YBR231C, strain swc5, stronger effect = lower value 0.997 | locus YBR279W, strain paf1, stronger effect = lower value 1.01 | locus YCL011C, strain gbp2, stronger effect = lower value 1.01 | locus YCL016C, strain dcc1, stronger effect = lower value 1.01 | locus YCL029C, strain bik1, stronger effect = lower value 0.997 | locus YCL061C, strain MRC1, stronger effect = lower value 1 | locus YCL069W, strain vba3, stronger effect = lower value 1.01 | locus YCR088W, strain abp1, stronger effect = lower value 1.01 | locus YDL005C, strain med2, stronger effect = lower value 1.02 | locus YDL035C, strain GPR1, stronger effect = lower value 1.01 | locus YDL040C, strain nat1, stronger effect = lower value 1.01 | locus YDL074C, strain BRE1, stronger effect = lower value 1.03 | locus YDL101C, strain DUN1, stronger effect = lower value 1.02 | locus YDL134C, strain PPH21, stronger effect = lower value 1.01 | locus YDL185W, strain tfp1, stronger effect = lower value 1.02 | locus YDL192W, strain arf1, stronger effect = lower value 0.999 | locus YDR001C, strain nth1, stronger effect = lower value 1.01 | locus YDR069C, strain doa4, stronger effect = lower value 1.01 | locus YDR101C, strain arx1, stronger effect = lower value 0.987 | locus YDR137W, strain rgp1, stronger effect = lower value 1.03 | locus YDR150W, strain NUM1, stronger effect = lower value 1 | locus YDR159W, strain sac3, stronger effect = lower value 1.04 | locus YDR162C, strain NBP2, stronger effect = lower value 1.02 | locus YDR195W, strain ref2 1 | locus YDR297W, strain sur2, stronger effect = lower value 1.01 | locus YDR318W, strain mcm21, stronger effect = lower value 0.998 | locus YDR334W, strain swr1, stronger effect = lower value 1.01 | locus YDR335W, strain msn5, stronger effect = lower value 1.01 | locus YDR388W, stronger effect = lower value 0.996 | locus YDR392W, strain spt3, stronger effect = lower value 0.962 | locus YDR502C, strain sam2, stronger effect = lower value 0.999 | locus YEL003W, strain gim4, stronger effect = lower value 1.01 | locus YEL037C, strain rad23, stronger effect = lower value 1.01 | locus YEL061C, strain CIN8 (second series), stronger effect = lower value 1.01 | locus YEL061C, strain CIN8, stronger effect = lower value 1 | locus YER015W, strain faa2, stronger effect = lower value 0.999 | locus YER016W, strain bim1, stronger effect = lower value 0.999 | locus YER110C, stronger effect = lower value 0.988 | locus YER111C, strain swi4, stronger effect = lower value 1.02 | locus YER155C, strain BEM2 (second series), stronger effect = lower value 1 | locus YER155C, strain BEM2, stronger effect = lower value 1.01 | locus YER167W, strain BCK2, stronger effect = lower value 1.01 | locus YFR010W, strain ubp6, stronger effect = lower value 1.01 | locus YGL078C, strain dbp3, stronger effect = lower value 0.99 | locus YGL086W, strain mad1, stronger effect = lower value 0.996 | locus YGL167C, strain pmr1, stronger effect = lower value 1.02 | locus YGL173C, strain kem1, stronger effect = lower value 1.02 | locus YGL227W, strain vid30, stronger effect = lower value 1.01 | locus YGL240W, strain doc1, stronger effect = lower value 1.01 | locus YGL248W, strain PDE1, stronger effect = lower value 1 | locus YGL253W, strain hxk2, stronger effect = lower value 0.992 | locus YGR078C, strain PAC10, stronger effect = lower value 1 | locus YGR135W, strain pre9, stronger effect = lower value 1.01 | locus YGR229C, strain SMI1, stronger effect = lower value 1.02 | locus YGR252W, strain gcn5, stronger effect = lower value 0.948 | locus YHR013C, strain ard1, stronger effect = lower value 1.03 | locus YHR027C, strain rpn1, stronger effect = lower value 1.02 | locus YHR030C, strain SLT2, stronger effect = lower value 1.02 | locus YHR079C, strain IRE1 (second series), stronger effect = lower value 0.988 | locus YHR079C, strain IRE1, stronger effect = lower value 1.03 | locus YHR094C, strain hxt1, stronger effect = lower value 1 | locus YHR129C, strain ARP1, stronger effect = lower value 1.01 | locus YHR142W, strain chs7, stronger effect = lower value 1.02 | locus YHR200W, strain rpn10, stronger effect = lower value 1.01 | locus YIL066C, strain RNR3, stronger effect = lower value 1.01 | locus YIL073C, strain SPO22, stronger effect = lower value 0.983 | locus YIL125W, strain kgd1, stronger effect = lower value 1 | locus YIR030C, strain dcg1, stronger effect = lower value 1 | locus YJL092W, strain hpr5, stronger effect = lower value 1.01 | locus YJL095W, strain BCK1 (second series), stronger effect = lower value 1.02 | locus YJL095W, strain BCK1, stronger effect = lower value 1.01 | locus YJL115W, strain asf1, stronger effect = lower value 1.01 | locus YJL129C, strain trk1, stronger effect = lower value 1.01 | locus YJL134W, strain LCB3, stronger effect = lower value 1.01 | locus YJL154C, strain vps35, stronger effect = lower value 1.02 | locus YJL164C, strain tpk1, stronger effect = lower value 1.01 | locus YJL166W, strain qcr8, stronger effect = lower value 1.02 | locus YJL168C, strain set2, stronger effect = lower value 0.994 | locus YJL187C, strain SWE1 (second series), stronger effect = lower value 1.02 | locus YJL187C, strain SWE1, stronger effect = lower value 1.01 | locus YJR043C, strain POL32, stronger effect = lower value 1.01
